Paper PMC7862700, “An all-to-all approach to the identification of sequence-specific readers for epigenetic DNA modifications on cytosine”

Key:
Test in all cases: DAPPL (digital affinity profiling via proximity ligation, sequencing); 10 mM Tris-HCl pH 7.5, 50 mM NaCl, 1 mM DTT, 4% glycerol, room temperature, 30 min; GST-TFs on glutathione beads, 16-mer random dsDNA library, 0.1% formaldehyde crosslink after washing; high values mean tight binding
FEV = biological target: T1, FEV (Homo sapiens, UniProt Q99581 1-238); conditions: protein: recombinant; tags: N-terminal GST; dsDNA, one strand shown
T1 sequence: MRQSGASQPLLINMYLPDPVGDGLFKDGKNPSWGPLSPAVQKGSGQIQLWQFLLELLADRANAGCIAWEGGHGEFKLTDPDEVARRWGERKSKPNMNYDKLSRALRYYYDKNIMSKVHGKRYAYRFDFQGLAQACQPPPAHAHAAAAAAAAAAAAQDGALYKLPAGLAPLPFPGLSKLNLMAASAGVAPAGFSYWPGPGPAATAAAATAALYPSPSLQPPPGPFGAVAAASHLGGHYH
Summary of the method: (§1)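 Binding signal is each hexamer's read frequency for a factor divided by its frequency in the tag-only sample. The factors were GST-fused human transcription factors from yeast, captured on glutathione beads, DNA-barcoded and pooled with that sample. Pools were incubated with 200 nmole of a random double-stranded 16-mer DNA library in Tris/NaCl/DTT/glycerol buffer at room temperature for 30 min, then washed, crosslinked with 0.1% formaldehyde, proximity-ligated with BsaI/T4 ligase (1 h, 37 °C), PCR-amplified and sequenced on an Illumina NextSeq500.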

ETV5 = ETV5 (Homo sapiens, UniProt P41161 1-510); conditions: protein: recombinant; tags: N-terminal GST; dsDNA, one strand shown
ETV5, sequence (P41161 whole entry): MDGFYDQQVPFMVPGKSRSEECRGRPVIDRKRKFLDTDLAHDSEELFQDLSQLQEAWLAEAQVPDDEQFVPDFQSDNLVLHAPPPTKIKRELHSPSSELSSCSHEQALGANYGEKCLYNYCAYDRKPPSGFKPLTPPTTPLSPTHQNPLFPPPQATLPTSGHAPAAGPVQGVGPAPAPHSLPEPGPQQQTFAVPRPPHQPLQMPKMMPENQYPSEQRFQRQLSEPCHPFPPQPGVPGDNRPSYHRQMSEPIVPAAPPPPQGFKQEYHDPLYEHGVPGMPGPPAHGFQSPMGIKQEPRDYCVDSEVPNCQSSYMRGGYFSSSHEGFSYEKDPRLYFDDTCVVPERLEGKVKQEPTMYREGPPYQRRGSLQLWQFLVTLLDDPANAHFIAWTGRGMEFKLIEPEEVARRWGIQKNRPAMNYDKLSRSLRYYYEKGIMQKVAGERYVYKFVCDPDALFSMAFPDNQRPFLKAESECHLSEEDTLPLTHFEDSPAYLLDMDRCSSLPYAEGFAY
Summary of the method: as §1

HSF1 = HSF1 (Homo sapiens, UniProt Q00613 1-529); conditions: protein: recombinant; tags: N-terminal GST; chain copies: 3; dsDNA, one strand shown
HSF1, sequence (Q00613 whole entry): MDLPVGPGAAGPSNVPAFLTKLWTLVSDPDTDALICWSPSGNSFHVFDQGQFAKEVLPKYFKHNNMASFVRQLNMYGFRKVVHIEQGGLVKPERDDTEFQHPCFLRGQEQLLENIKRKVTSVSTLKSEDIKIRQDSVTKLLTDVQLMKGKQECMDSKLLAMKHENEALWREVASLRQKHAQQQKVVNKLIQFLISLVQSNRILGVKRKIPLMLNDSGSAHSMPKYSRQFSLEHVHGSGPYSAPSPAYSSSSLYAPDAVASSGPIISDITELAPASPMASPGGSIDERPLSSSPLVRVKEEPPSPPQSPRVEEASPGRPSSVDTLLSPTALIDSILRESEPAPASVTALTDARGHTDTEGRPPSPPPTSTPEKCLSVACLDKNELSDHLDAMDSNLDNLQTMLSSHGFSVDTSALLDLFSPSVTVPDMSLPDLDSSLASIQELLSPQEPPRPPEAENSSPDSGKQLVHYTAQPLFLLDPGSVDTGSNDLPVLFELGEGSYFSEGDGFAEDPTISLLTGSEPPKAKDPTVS
Summary of the method: as §1

SPIC = biological target: T2, SPIC (Homo sapiens, UniProt Q8N5J4 1-248); conditions: protein: recombinant; tags: N-terminal GST; dsDNA, one strand shown
T2 sequence: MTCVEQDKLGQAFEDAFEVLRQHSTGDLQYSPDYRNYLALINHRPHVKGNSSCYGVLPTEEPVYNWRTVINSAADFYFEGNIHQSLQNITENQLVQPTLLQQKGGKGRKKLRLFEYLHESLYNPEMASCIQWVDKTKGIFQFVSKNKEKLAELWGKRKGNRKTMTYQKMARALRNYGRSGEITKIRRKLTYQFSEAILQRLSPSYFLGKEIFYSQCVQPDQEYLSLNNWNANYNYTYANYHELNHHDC
Summary of the method: as §1

ELF4 = ELF4 (Homo sapiens, UniProt Q99607 1-663); conditions: protein: recombinant; tags: N-terminal GST; dsDNA, one strand shown
ELF4, sequence (Q99607 whole entry): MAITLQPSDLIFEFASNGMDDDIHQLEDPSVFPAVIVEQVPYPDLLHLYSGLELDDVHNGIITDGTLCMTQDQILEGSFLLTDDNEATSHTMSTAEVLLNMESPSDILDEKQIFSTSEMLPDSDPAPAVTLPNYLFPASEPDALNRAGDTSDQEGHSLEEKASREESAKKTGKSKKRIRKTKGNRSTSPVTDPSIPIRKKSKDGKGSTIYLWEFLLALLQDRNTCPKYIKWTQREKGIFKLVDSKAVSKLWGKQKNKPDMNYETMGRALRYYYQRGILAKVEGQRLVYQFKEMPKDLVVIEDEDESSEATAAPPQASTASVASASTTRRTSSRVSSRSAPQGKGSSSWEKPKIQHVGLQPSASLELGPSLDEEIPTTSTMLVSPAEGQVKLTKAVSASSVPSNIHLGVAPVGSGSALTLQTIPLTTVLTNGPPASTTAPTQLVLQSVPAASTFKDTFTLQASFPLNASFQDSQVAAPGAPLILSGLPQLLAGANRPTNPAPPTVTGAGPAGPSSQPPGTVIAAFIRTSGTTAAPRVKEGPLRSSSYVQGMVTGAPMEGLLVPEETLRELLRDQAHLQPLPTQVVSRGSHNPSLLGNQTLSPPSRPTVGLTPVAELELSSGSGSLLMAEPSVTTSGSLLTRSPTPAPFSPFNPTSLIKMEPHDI
Summary of the method: as §1

ELK4 = biological target: T3, ELK4 (Homo sapiens, UniProt P28324-2 1-405); conditions: protein: recombinant; tags: N-terminal GST; dsDNA, one strand shown
T3 sequence: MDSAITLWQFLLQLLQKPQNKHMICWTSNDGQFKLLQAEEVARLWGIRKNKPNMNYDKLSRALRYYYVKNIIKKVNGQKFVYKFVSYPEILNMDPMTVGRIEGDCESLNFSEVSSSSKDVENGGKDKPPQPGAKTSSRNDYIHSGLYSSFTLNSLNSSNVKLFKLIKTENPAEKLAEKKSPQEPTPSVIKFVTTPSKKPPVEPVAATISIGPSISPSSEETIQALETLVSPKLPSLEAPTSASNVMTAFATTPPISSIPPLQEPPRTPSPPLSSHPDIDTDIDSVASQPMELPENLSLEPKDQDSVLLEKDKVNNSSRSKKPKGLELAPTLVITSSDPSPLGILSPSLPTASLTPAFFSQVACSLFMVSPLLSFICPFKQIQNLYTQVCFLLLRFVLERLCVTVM
Summary of the method: as §1

ETV2 = biological target: T4, ETV2 (Homo sapiens, UniProt O00321 1-342); conditions: protein: recombinant; tags: N-terminal GST; dsDNA, one strand shown
T4 sequence: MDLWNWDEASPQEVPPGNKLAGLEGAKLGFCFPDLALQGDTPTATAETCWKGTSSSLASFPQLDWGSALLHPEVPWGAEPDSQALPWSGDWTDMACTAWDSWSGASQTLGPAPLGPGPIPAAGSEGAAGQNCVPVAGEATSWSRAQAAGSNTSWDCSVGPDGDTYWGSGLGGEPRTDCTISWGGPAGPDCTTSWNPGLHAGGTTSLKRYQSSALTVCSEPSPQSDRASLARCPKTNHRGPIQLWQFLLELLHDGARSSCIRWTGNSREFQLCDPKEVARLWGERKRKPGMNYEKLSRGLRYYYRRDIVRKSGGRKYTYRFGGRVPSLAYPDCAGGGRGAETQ
Summary of the method: as §1

ELF3 = biological target: T5, ELF3 (Homo sapiens, UniProt P78545 1-371); conditions: protein: recombinant; tags: N-terminal GST; dsDNA, one strand shown
T5 sequence: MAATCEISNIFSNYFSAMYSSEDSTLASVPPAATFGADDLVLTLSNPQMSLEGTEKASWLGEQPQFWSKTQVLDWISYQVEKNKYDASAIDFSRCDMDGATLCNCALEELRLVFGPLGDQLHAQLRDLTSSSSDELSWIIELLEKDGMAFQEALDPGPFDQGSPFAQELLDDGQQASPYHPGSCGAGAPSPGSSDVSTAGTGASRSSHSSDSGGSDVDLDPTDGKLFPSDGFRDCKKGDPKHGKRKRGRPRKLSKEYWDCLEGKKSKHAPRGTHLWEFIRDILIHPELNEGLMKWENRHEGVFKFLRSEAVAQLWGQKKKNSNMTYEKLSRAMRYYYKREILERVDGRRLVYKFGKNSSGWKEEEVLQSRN
Summary of the method: as §1

CRX = CRX (Homo sapiens, UniProt O43186 1-299); conditions: protein: recombinant; tags: N-terminal GST; dsDNA, one strand shown
CRX, sequence (O43186 whole entry): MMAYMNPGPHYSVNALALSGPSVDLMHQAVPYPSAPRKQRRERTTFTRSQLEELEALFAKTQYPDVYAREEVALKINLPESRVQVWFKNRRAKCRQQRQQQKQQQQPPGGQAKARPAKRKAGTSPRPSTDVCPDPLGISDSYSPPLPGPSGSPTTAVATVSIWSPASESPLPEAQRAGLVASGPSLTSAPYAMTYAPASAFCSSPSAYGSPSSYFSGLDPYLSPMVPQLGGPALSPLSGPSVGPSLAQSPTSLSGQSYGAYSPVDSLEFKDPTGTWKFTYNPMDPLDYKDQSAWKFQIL
Summary of the method: as §1

ETV1 = ETV1 (Homo sapiens, UniProt P50549 1-477); conditions: protein: recombinant; tags: N-terminal GST; dsDNA, one strand shown
ETV1, sequence (P50549 whole entry): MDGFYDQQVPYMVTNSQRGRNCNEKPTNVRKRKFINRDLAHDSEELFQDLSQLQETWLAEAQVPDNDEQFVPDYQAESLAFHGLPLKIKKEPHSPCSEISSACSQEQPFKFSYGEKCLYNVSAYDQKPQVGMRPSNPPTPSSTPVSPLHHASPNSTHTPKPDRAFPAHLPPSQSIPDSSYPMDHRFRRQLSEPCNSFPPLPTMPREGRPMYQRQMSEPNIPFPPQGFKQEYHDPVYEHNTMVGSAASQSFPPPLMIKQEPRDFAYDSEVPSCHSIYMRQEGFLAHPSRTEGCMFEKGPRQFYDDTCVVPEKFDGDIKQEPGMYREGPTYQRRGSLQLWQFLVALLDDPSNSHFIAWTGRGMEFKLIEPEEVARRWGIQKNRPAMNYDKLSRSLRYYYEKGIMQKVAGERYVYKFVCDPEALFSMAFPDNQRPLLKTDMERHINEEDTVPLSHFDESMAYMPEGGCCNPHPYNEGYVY
Summary of the method: as §1

ERF = biological target: T6, ERF (Homo sapiens, UniProt P50548 1-548); conditions: protein: recombinant; tags: N-terminal GST; dsDNA, one strand shown
T6 sequence: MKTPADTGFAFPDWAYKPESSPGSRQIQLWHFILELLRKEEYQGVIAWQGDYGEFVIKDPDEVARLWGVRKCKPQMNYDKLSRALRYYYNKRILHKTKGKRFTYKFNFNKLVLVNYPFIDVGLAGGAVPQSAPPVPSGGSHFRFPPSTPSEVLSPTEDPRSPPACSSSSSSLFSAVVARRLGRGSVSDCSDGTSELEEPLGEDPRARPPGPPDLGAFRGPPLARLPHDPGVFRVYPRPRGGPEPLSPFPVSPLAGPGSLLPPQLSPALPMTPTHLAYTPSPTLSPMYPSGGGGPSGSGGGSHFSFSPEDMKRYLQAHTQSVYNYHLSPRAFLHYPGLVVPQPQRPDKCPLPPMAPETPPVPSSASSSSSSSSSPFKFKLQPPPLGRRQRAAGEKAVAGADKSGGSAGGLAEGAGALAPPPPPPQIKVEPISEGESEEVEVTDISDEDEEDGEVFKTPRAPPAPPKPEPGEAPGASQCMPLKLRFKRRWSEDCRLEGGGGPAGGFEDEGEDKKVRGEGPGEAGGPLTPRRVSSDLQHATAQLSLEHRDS
Summary of the method: as §1

ETV3L = biological target: T7, ETV3L (Homo sapiens, UniProt Q6ZN32 1-361); conditions: protein: recombinant; tags: N-terminal GST; dsDNA, one strand shown
T7 sequence: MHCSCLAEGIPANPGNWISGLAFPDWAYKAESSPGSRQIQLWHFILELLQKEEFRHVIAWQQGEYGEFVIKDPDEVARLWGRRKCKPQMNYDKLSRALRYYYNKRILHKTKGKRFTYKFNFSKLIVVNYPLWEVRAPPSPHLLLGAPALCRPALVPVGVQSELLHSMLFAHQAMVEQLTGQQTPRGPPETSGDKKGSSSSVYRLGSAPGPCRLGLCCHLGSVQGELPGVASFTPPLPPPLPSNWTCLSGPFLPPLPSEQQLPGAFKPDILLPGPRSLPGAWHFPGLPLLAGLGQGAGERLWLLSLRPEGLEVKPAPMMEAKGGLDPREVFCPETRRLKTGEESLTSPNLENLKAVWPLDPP
Summary of the method: as §1

ETS2 = biological target: T8, ETS2 (Homo sapiens, UniProt P15036 1-469); conditions: protein: recombinant; tags: N-terminal GST; dsDNA, one strand shown
T8 sequence: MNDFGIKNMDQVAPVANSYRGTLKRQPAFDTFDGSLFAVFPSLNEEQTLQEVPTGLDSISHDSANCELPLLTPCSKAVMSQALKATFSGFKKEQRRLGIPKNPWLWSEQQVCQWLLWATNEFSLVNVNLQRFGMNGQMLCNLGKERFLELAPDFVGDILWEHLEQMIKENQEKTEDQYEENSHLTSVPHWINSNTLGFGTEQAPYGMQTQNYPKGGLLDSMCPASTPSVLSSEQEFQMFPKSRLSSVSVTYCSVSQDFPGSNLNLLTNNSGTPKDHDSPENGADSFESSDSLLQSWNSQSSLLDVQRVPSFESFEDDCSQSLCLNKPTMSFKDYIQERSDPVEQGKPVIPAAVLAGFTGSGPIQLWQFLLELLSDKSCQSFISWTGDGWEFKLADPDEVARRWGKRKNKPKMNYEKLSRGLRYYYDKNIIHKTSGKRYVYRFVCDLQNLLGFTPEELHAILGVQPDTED
Summary of the method: as §1

SPDEF = biological target: T9, SPDEF (Homo sapiens, UniProt O95238 1-335); conditions: protein: recombinant; tags: N-terminal GST; dsDNA, one strand shown
T9 sequence: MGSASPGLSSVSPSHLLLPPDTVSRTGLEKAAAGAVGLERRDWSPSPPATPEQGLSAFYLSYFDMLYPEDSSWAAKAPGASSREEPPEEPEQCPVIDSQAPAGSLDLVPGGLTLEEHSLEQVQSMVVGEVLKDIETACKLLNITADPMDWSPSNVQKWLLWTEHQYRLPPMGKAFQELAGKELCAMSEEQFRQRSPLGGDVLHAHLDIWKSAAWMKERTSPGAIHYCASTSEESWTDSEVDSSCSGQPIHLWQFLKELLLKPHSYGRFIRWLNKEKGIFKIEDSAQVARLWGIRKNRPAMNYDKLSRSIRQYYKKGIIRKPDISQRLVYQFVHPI
Summary of the method: as §1

ETV7 = biological target: T10, ETV7 (Homo sapiens, UniProt Q9Y603 1-341); conditions: protein: recombinant; tags: N-terminal GST; dsDNA, one strand shown
T10 sequence: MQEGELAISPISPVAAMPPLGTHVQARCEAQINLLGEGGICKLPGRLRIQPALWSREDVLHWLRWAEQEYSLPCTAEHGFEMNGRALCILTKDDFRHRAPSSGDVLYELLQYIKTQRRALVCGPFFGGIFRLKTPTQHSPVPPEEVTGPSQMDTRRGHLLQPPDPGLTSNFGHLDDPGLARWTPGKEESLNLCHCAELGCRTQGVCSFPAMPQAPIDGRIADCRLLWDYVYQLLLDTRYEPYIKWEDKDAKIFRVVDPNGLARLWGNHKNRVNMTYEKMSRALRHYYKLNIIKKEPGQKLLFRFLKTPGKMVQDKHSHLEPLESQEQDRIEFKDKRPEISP
Summary of the method: as §1

ELF5 = biological target: T11, ELF5 (Homo sapiens, UniProt Q9UKW6-2 1-255); conditions: protein: recombinant; tags: N-terminal GST; dsDNA, one strand shown
T11 sequence: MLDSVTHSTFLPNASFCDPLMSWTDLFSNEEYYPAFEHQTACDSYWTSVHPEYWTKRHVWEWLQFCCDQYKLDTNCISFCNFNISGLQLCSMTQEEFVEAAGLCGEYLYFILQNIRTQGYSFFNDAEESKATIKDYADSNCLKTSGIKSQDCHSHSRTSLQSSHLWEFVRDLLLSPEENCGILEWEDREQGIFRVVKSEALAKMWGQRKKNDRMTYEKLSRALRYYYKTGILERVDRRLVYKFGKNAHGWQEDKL
Summary of the method: as §1

ETV3 = biological target: T12, ETV3 (Homo sapiens, UniProt P41162-2 1-143); conditions: protein: recombinant; tags: N-terminal GST; dsDNA, one strand shown
T12 sequence: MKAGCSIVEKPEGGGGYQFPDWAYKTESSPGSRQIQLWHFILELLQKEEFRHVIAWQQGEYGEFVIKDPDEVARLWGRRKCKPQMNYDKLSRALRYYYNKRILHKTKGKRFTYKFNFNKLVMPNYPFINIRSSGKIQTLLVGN
Summary of the method: as §1

ETV6 = ETV6 (Homo sapiens, UniProt P41212 1-452); conditions: protein: recombinant; tags: N-terminal GST; dsDNA, one strand shown
ETV6, sequence (P41212 whole entry): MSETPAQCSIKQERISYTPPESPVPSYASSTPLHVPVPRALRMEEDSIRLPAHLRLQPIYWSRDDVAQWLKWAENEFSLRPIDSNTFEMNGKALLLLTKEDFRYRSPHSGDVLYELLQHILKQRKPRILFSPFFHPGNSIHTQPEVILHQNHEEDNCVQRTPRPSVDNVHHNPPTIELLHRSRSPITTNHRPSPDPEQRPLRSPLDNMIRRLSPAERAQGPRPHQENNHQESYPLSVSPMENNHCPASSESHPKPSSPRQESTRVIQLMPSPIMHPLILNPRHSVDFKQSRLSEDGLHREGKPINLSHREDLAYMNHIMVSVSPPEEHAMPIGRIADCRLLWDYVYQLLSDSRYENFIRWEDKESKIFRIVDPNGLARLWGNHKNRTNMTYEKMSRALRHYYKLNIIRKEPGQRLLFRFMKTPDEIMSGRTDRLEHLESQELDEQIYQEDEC
Summary of the method: as §1

**Q.** How did the binding signal (FEV) turn out when CCCTAA was run?
**A.** 1.18 fold enrichment (6-mer frequency, TF over GST control)

**Q.** What about the binding signal (ETV5) of the same sequence?
**A.** 1.28 fold enrichment (6-mer frequency, TF over GST control)

**Q.** And the binding signal (HSF1)?
**A.** 1.29 fold enrichment (6-mer frequency, TF over GST control)

**Q.** What about the binding signal (SPIC) of the same sequence?
**A.** 1.24 fold enrichment (6-mer frequency, TF over GST control)

**Q.** What about the binding signal (ELF4) of the same sequence?
**A.** 1.28 fold enrichment (6-mer frequency, TF over GST control)

**Q.** What about the binding signal (ELK4) of the same sequence?
**A.** 1.28 fold enrichment (6-mer frequency, TF over GST control)

**Q.** What about the binding signal (ETV2) of the same sequence?
**A.** 1.23 fold enrichment (6-mer frequency, TF over GST control)

**Q.** What about the binding signal (ELF3) of the same sequence?
**A.** 1.25 fold enrichment (6-mer frequency, TF over GST control)

**Q.** What about the binding signal (CRX) of the same sequence?
**A.** 1.71 fold enrichment (6-mer frequency, TF over GST control)

**Q.** And the binding signal (ETV1)?
**A.** 1.23 fold enrichment (6-mer frequency, TF over GST control)

**Q.** And the binding signal (ERF)?
**A.** 1.36 fold enrichment (6-mer frequency, TF over GST control)

**Q.** And the binding signal (ETV3L)?
**A.** 1.32 fold enrichment (6-mer frequency, TF over GST control)

**Q.** And the binding signal (ETS2)?
**A.** 1.15 fold enrichment (6-mer frequency, TF over GST control)

**Q.** What about the binding signal (SPDEF) of the same sequence?
**A.** 1.19 fold enrichment (6-mer frequency, TF over GST control)

**Q.** And the binding signal (ETV7)?
**A.** 1.14 fold enrichment (6-mer frequency, TF over GST control)

**Q.** What about the binding signal (ELF5) of the same sequence?
**A.** 1.19 fold enrichment (6-mer frequency, TF over GST control)

**Q.** What about the binding signal (ETV3) of the same sequence?
**A.** 1.2 fold enrichment (6-mer frequency, TF over GST control)

**Q.** What about the binding signal (ETV6) of the same sequence?
**A.** 1.08 fold enrichment (6-mer frequency, TF over GST control)
